Screening data from PubChem.
Shown are actives, neighbours in structure and some others; about 6.2% of the full set was active somewhere.
LASV entry inh: qHTS for Inhibitors of binding or entry into cells for Lassa Virus | 300,000 compounds, 1.2% hits | Lassa virus pseudotype entry inhibition, cell reporter | AID 540256, 2011 | Potency, µM (top dose mostly 37.9 µM), for the others: top-dose activity change, negative = inhibition, most hits filed as inhibitors; calls by dose curve; tested in HEK293 cells; note: potency is the fitted concentration of half-maximal effect; nearly all actives have a fitted effect of over 50% in size
HCMV inh: qHTS Assay for inhibitors of the human cytomegalovirus (HCMV). HFF cells, HCMV-luciferase reporter, 72 h; hits give low values. 410,000 compounds, 4.5% hits. activity change, negative = inhibition, % at 57.5 µM; in the data active = activity change below about -60%; inconclusive = no clear call, values can overlap the other calls; inactive = above about -39%
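After 16 h attachment at 37C, HFF cells received test compound and HCMV-luciferase (1 PFU/cell); reporter luminescence read 72 h later, data normalized against buffer-only and known inhibitor Salinomycin.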
FMDV inh: High Throughput Screening for Foot and Mouth Disease Virus Antivirals; FMDV antiviral cell-based qHTS; Potency, µM (series often up to 57.9 µM), for the others: at the highest dose activity change, negative = inhibition, hits mostly inhibitors; 410,000 compounds, 1.2% hits; calls by dose curve; tested in HEK293T cells; note: read-out not given here; potency is the fitted concentration of half-maximal effect; nearly all actives have a fitted effect of over 45% in size
MARV entry inh: qHTS for inhibitors of binding or entry into cells for Marburg Virus; Marburg virus pseudotyped entry inhibition, cell reporter; Potency, µM (titrated, usually from 37.8 µM), for the others: at the top dose activity change, negative = inhibition, hits mostly inhibitors; 300,000 compounds, 1.8% hits; calls by dose curve; tested in HEK293 cells; note: potency is the fitted concentration of half-maximal effect
* = called active by the depositor; ? = inconclusive; . = not tested or not shown; ! = a repeat was not active; [ ] = remark or other dose. % is set by controls: 0 for no effect and ±100 for the full control effect.

SMILES	LASV entry inh	HCMV inh	FMDV inh	MARV entry inh
CSc1ccc(Cn2c(C)c(C(=O)NCc3cccc(C)c3)sc2=O)cc1	.	-67*	-19%	.
COC(=O)C1=C(C)N(Cc2ccc(C(F)(F)F)cc2)C(=NCc2ccccc2)NC1c1cccc(F)c1 (stereo not drawn)	.	-99*	.	.
CCN(Cc1ccccc1)S(=O)(=O)c1cc(C(=O)Nc2cc(Cl)cc(Cl)c2)ccc1F	?	-97*	?	.
O=S(=O)(Nc1ccc(S(=O)(=O)N2CCOCC2)cc1)c1ccc(Br)cc1	6%	-32	51%	-17%[46.1 µM]
CCCN1CCC(NC(=O)Nc2ccccc2C(=O)OC)CC1	1%	44	-8%	-5%
Cc1cc(-c2nnc(SCCC(=O)Nc3ccccc3)o2)no1	-5%	-85*	-25%	-18%
CCN(C(=O)c1coc(=O)c2ccccc12)c1cc(OC)ccc1OC	-4%	76	-2%	-19%[46.1 µM]
CCOC(=O)c1c(C)[nH]c(C)c1C(=O)COC(=O)c1ccc([N+](=O)[O-])s1	.	41	-4%	.
CCOC(=O)C1(CCOc2ccccc2)CCN(C(=O)c2ccc(-n3cccn3)cc2)CC1	?	?	22µM*	?
CCN(CCn1cccn1)Cc1cn[nH]c1-c1ccc(-c2ccccc2)cc1	.	61	25%	.
CCOCCCNC(=O)c1c(-c2ccccc2)noc1C	4%	52	23%	?
Oc1ccc(Nc2nc(N3CCCC3)c3ccccc3n2)cc1	?	-66*	-28%	11µM*
Cc1ccc2nc(Cl)c(C3CC(c4cccs4)=NN3S(C)(=O)=O)cc2c1 (stereo not drawn)	-2%	-60*	42%	17%
CCn1c(COc2ccc(=O)n(-c3ccccc3)n2)nnc1SCc1ccc(C)cc1	?	-14	-13%	-10%
CCN(CC)CCn1c(=N)n(CC(O)COc2ccccc2)c2ccccc21 (stereo not drawn)	6%	0	-24%	4.5µM*
C=CCn1c(SCC(=O)Nc2cccnc2Cl)nnc1-c1ccccc1F	?	-65*	?	-7%
Cc1ccc(-n2c(C)cc(C(=O)NS(=O)(=O)c3ccc(C)cc3)c2C)cc1	4%[46.1 µM]	-19	9%	-5%[46.1 µM]
O/N=C(\c1ccccn1)C1CC1c1ccccc1 (stereo not drawn)	?	-79*	17%	6%[46.1 µM]
Cc1ccc(C2(c3ccccc3)NC(=O)N(CC(=O)N3CC(=O)Nc4ccccc43)C2=O)cc1C (stereo not drawn)	.	-10	-29%	.
Cc1cccc(N2CCN(C(c3cccs3)c3nnnn3C(C)(C)C)CC2)c1C (stereo not drawn)	?	?	.	12µM*!
CCCCNc1nc2c(-c3ccccc3)nnn2c2ccccc12	.	0	-7%	.
CCOC(=O)C(NC(=O)c1cccnc1)(Nc1cccc(C)n1)C(F)(F)F (stereo not drawn)	-12%	12	-19%	5%
Cc1nn(-c2ccccc2)c(C)c1/C=N/NC(=O)c1cc(-c2ccccc2)n[nH]1	?	-95*	-26%	?
COc1ccc(CC(=O)Nc2cccc(-c3nnc(-c4ccc(C)cc4)o3)c2)cc1OC	?	-93*	4µM*	9.2µM*
O=C(CN1C(=O)/C(=C/c2ccccc2)Sc2ccccc21)NCCCN1CCOCC1	.	-62*	-11%	.
SMILES	LASV entry inh	HCMV inh	FMDV inh	MARV entry inh
O=C(Nc1nc(-c2cc3ccccc3oc2=O)cs1)c1ccco1	.	-63*	3%	.
COCCn1c(SCC(=O)NCC2CCCO2)nc2c([nH]c3ccccc32)c1=O (stereo not drawn)	-23%	1	2%	-4%
Cc1ccc(N(C(=O)CNC(=O)c2ccco2)C(C(=O)NCC2CCCO2)c2ccccc2)cc1C (stereo not drawn)	.	-67*	-15%	-26%[46.1 µM]
COc1ccc(-n2nc([N+](=O)[O-])c(=NC3CCN(Cc4ccccc4)CC3)n2O)cc1	-1%[46.1 µM]	-63*	29%	?
Cc1ccc(OCC(=O)Nc2ccc3nc(Nc4cccc(Cl)c4)cc(C)c3c2)cc1	?	4	-22%	0%[46.1 µM]
CC(OC(=O)c1ccccc1NS(=O)(=O)c1cccc(C(F)(F)F)c1)C(=O)N(C)Cc1ccccc1 (stereo not drawn)	?	?	-2%	7.1µM*
FC(F)(F)c1ccccc1CN1CCCC(N2CCN(c3ccccc3)CC2)C1 (stereo not drawn)	.	-61*	-13%	.
COc1ccc(NC(=O)Cn2nnc(C(=O)NCc3ccccc3)c2N)c(OC)c1	?	-13	?	8.2µM*
CCCCC1OC23CCCCC2C(C#N)(C#N)C1(C#N)C(=N)O3 (stereo not drawn)	13%	-14	0%	-4%
CCc1ccc(N(C(=O)c2snc(C(N)=O)c2N)C(C(=O)NCC2CCCO2)c2ccco2)cc1 (stereo not drawn)	-15%	-60*	5%	-14%[46.1 µM]
Cn1c(Cc2ccccc2)nnc1SCc1cc(=O)n2ccsc2n1	10%	-63*	18%	1%[46.1 µM]
C[C@H]1CCC/C=C/[C@@H]2C[C@H](O)C[C@H]2[C@H](O)[C@H](S(=O)c2ccc(O)cc2)CC(=O)O1 (stereo partly drawn)	1.3µM*	-99*	-19%	?
COc1cccc(/C=N/n2c(N)c(S(=O)(=O)c3cccs3)c3nc4ccccc4nc32)c1	1%	-62*	19%	-1%
COc1ccc(CN2C(=O)c3ccccc3C(/C=N\OCc3ccc(F)cc3)C2=O)cc1 (stereo not drawn)	-3%	-91*	?	-25%
O=C(Nc1cccc(F)c1)c1ccc(CSc2ccccc2)o1	5.2µM*	-11	21%	7.3µM*
CNC(=O)c1ccc(CN(C)C(=O)/C=C/c2ccc(S(=O)(=O)N3CCCCCC3)cc2)cc1	.	-84*	?	.
O=C(c1ccco1)N1CCN(C(=O)c2cc3sccc3n2Cc2ccccc2)CC1	?	-71*	-28%	-6%
Cc1ccnc(NS(=O)(=O)c2ccc(NC(=O)c3cccc(Cl)c3)cc2)n1	.	2	-8%	.
Cc1ccc2cc(C3CC(c4cccs4)=NN3S(C)(=O)=O)c(Cl)nc2c1 (stereo not drawn)	.	?	41%	.
CC(=O)c1ccc(OCc2cc(C(=O)N3CCCCC3c3cccnc3)no2)cc1 (stereo not drawn)	-16%	6	-4%	-26%
Cc1csc(N/N=C/c2c(F)cccc2Cl)n1	8%	49	45%	15%
CC1CCCCC12NC(=O)N(CC(=O)NCc1ccc3c(c1)OCO3)C2=O (stereo not drawn)	6%	-80*	8%	0%[46.1 µM]
CC(CNC(=O)CCCn1c(=O)c2cccn2c2ccc(F)cc21)c1ccccc1 (stereo not drawn)	-16%[46.1 µM]	-14	8%	.
C[C@@H]1CN([C@@H](C)CO)C(=O)CCCn2nncc2CO[C@H]1CN(C)Cc1cccc(C(F)(F)F)c1	.	20	-24%	.
CCCCc1c(-c2ccccc2OC)ncn1CCc1ccccc1Cl	.	?	35µM*	.
SMILES	LASV entry inh	HCMV inh	FMDV inh	MARV entry inh
COc1ccc(C2C(=O)N(C3CCCCCC3)CC(=O)N2Cc2ccccc2)cc1 (stereo not drawn)	?	-67*	-29%	.
Cc1nn(-c2ccccn2)c2c1C(=O)C(Br)CC2 (stereo not drawn)	-5%	.	32µM*	?
CCCOc1ccc(CSCCNC(=S)Nc2ccccc2)cc1	?	-37	0%	?
O=C(O)c1ccccc1NC(=O)c1cc2ccccc2oc1=O	.	41	14%	.
COc1cc2c(cc1OC)C(=S)NC1(CCCC1)C2	-20%	28	-9%	0%[46.1 µM]
CCn1c(C(=O)N2CCC(C(=O)NCc3ccc4c(c3)OCO4)CC2)cc2sccc21	-23%	6	32µM*	2%
